# Test results published in PubChem BioAssay (Tox21).
# Values joined by “and” are separate entries in the source; they are usually repeats but may differ in a detail not shown here. Equal entries are not always repeated. Where a structure was tested more than once in an assay, its records may differ in their call. Active and inactive are the calls of the source. Entries that show only a call come without a potency. Unless noted, calls follow the shape of the dose curve; as a rule, active = well fitted curve in the direction sought with a large enough effect in the repeat runs; inconclusive = weak or mixed curves; inactive = no such curve, though single readings can be large; an effect the other way counts as inactive or inconclusive.
# How the values were obtained:
# [1] = qHTS assay to identify small molecule antagonists of the glucocorticoid receptor (GR) signaling pathway - cell viability counter screen (AID 720693); also: nearly all actives have a fitted effect of over 55% in size
# [2] = qHTS assay for identifying genotoxic compounds that show differential cytotoxicity against isogenic chicken DT40 cell lines with known DNA damage response pathways - wild type cell line (AID 743012); also: nearly all actives have a fitted effect of over 60% in size; also: potency is read from the fitted curve at half-maximal effect
# Outline: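 First, wild type DT40 cells were plated at 300 per well and equilibrated about 0.5 h at 37 C/5% CO2. Next, compounds in DMSO were added and exposure lasted 40 h. Finally, CellTiter-Glo was added for 30 min at room temperature and luminescence recorded.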
# [3] = qHTS assay for identifying genotoxic compounds that show differential cytotoxicity against isogenic chicken DT40 cell lines with known DNA damage response pathways - Rev3 mutant cell line (AID 743014); also: nearly all actives have a fitted effect of over 55% in size; also: potency is read from the fitted curve at half-maximal effect
# [4] = qHTS assay for identifying genotoxic compounds that show differential cytotoxicity against isogenic chicken DT40 cell lines with known DNA damage response pathways - Rad54/Ku70 mutant cell line (AID 743015); also: nearly all actives have a fitted effect of over 60% in size; also: potency is read from the fitted curve at half-maximal effect
# [5] = qHTS assay to identify small molecule antagonists of the androgen receptor (AR) signaling pathway - cell viability counter screen (AID 743033; also: nearly all actives have a fitted effect of over 45% in size)
# [6] = qHTS assay to identify small molecule antagonists of the androgen receptor (AR) signaling pathway using the MDA cell line - cell viability counter screen (AID 743041; also: nearly all actives have a fitted effect of over 45% in size; also: potency is read from the fitted curve at half-maximal effect)
# Outline: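 MDA-kb2 AR-luc human breast carcinoma cells (MMTV-luciferase, AR/GR responsive) were treated with compounds plus R1881 agonist for 16 h at 37 °C. Viability was read as CellTiter-Fluor fluorescence in the same wells as the reporter assay.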
# [7] = qHTS assay to identify small molecule antagonists of the thyroid receptor (TR) signaling pathway (AID 743065); also: nearly all actives have a fitted effect of over 55% in size; also: potency is read from the fitted curve at half-maximal effect
# Outline: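 GH3.TRE-Luc rat pituitary cells carrying two TR response elements driving luciferase were plated for 4 h, given compound plus 1 nM T3 (final), and incubated 23.5 h at 37 C. ONE-Glo luminescence measured reporter inhibition; CellTiter-Fluor fluorescence tracked cytotoxicity.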
# [8] = test system: thyroid hormone receptor (rat, GH3 cells); test: qHTS assay to identify small molecule agonists of the thyroid receptor (TR) signaling pathway (AID 743066; calls by dose curve)
# [9] = qHTS assay to identify small molecule antagonists of the estrogen receptor alpha (ER-alpha) signaling pathway - cell viability counter screen (AID 743074; calls by dose curve; also: nearly all actives have a fitted effect of over 45% in size)
# [10] = qHTS assay to identify small molecule antagonists of the estrogen receptor alpha (ER-alpha) signaling pathway using the BG1 cell line - cell viability counter screen (AID 743081);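 also: compound given together with 17beta-estradiol as the ER stimulus; nearly all actives have a fitted effect of over 45% in size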; also: potency is read from the fitted curve at half-maximal effect
# Aromatase (Homo sapiens) = Aromatase (Homo sapiens) (UniProt P11511); test: qHTS assay to identify aromatase inhibitors (AID 743083); also: series mostly up to about 70 µM; nearly all actives have a fitted effect of over 55% in size
# [11] = target: Estrogen receptor (Homo sapiens) (UniProt P03372); test: qHTS assay to identify small molecule antagonists of the estrogen receptor alpha (ER-alpha) signaling pathway (AID 743069; active = well fitted curve in the direction sought with a large enough effect in the signal ratio in the repeat runs, not every such curve was filed as active; inconclusive = weak or mixed curves, or effect the other way; inactive = no such curve, though single readings can be large or run the other way; the % refers to the signal ratio; also: potency is read from the fitted curve at half-maximal effect)
# Outline: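 HEK293 cells stably carrying an ER-alpha-UAS-bla beta-lactamase reporter were pre-cultured overnight in 2% charcoal-stripped FBS medium. Test compounds in DMSO were added together with 17beta-estradiol for 18 hr at 37C. Read-out was fluorescence after 2 hr with LiveBLAzer B/G FRET substrate at room temperature.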
# [12] = target: Estrogen receptor (Homo sapiens) (UniProt P03372); test: qHTS assay to identify small molecule agonists of the estrogen receptor alpha (ER-alpha) signaling pathway (AID 743075; calls by dose curve; also: potency is read from the fitted curve at half-maximal effect)
# [13] = target: Estrogen receptor (Homo sapiens) (UniProt P03372); test: qHTS assay to identify small molecule agonists of the estrogen receptor alpha (ER-alpha) signaling pathway using the BG1 cell line (AID 743079); also: nearly all actives have a fitted effect of over 20% in size; also: potency is read from the fitted curve at half-maximal effect
# [14] = qHTS assay to identify small molecule antagonists of the estrogen receptor alpha (ER-alpha) signaling pathway using the BG1 cell line (AID 743080; calls by dose curve;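 also: BG1 cells stimulated with 17beta-estradiol alongside compound; series mostly up to about 70 µM; nearly all actives have a fitted effect of over 25% in size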)
# Outline: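 Luminescence from a 4×ERE-luciferase reporter in BG1-Luc-4E2 cells served as read-out. Cells, pre-cultured 5 days in stripped-serum phenol-red-free medium, were exposed to compound with 17beta-estradiol co-stimulation for 21.5 h at 37 C.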
# Sequence of Aromatase (Homo sapiens) (P11511 whole entry, looked up): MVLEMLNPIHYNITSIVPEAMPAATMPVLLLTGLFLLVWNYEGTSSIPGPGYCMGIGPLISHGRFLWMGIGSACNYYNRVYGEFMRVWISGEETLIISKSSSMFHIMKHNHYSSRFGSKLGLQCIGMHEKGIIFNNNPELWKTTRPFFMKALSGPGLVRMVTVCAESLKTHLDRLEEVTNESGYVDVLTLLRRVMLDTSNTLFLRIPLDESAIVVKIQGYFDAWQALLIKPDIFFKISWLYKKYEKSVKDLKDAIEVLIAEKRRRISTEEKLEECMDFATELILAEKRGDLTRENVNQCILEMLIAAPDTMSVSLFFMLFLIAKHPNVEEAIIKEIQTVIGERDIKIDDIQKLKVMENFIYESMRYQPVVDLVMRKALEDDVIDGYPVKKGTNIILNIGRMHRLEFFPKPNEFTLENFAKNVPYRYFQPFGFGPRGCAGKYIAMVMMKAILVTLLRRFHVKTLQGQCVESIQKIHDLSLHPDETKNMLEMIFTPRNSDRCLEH
# Sequence of Estrogen receptor (Homo sapiens) (P03372 whole entry, looked up): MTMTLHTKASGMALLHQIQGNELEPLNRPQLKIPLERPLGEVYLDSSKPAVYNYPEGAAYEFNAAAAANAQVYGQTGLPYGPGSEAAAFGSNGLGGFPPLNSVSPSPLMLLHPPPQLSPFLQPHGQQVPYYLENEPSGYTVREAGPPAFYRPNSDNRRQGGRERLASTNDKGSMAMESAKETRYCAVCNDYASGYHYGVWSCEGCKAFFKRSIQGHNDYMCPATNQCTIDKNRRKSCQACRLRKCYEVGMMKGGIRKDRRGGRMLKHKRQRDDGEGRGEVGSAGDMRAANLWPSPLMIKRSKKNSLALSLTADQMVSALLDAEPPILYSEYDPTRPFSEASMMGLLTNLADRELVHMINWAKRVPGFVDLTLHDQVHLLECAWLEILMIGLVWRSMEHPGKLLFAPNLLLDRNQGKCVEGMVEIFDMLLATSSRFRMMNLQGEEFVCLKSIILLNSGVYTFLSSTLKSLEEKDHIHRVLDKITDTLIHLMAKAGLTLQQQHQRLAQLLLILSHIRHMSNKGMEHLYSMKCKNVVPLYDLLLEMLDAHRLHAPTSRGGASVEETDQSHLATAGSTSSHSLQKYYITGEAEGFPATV
SMILES,Potency [1],Potency [2],Potency [3],Potency [4],outcome [5],Potency [6],Potency [7],outcome [8],outcome [9],Potency [10],Potency (Aromatase (Homo sapiens)),Potency [11],Potency [12],Potency [13],Potency [14]
CO[C@H]1C=CO[C@@]2(C)Oc3c(C)c(O)c4c(O)c(c(/C=N/N5CCN(C)CC5)c(O)c4c3C2=O)NC(=O)/C(C)=C\C=C[C@H](C)[C@H](O)[C@@H](C)[C@@H](O)[C@@H](C)[C@H](OC(C)=O)[C@@H]1C,inactive,21.1 µM (active) and 31 µM (active),29.8 µM (active) and 24.6 µM (active),26.6 µM (active) and 15.5 µM (active),inactive,26.6 µM (active),inactive,inactive,inactive,23.7 µM (active) and 34.8 µM (active),inactive,,,,
Cc1cnc(NC(=O)C2=C(O)c3ccccc3S(=O)(=O)N2C)s1,inactive,26.6 µM (active) and inactive and 6.86 µM (active),inactive and 27.4 µM (active) and 8.63 µM (active),inactive and 27.3 µM (active),inactive,inactive,inactive,inactive,inactive,inactive,inactive,inactive,inactive,inactive and 21.1 µM (active),inactive
CCCCC/C(C=O)=C\c1ccccc1,inactive,inactive,inactive,inactive,inactive,inactive,inactive,inactive,inactive,inactive,inactive,,,,
Nc1cccc(N)c1,inactive,inactive,17.2 µM (active) and inactive,61 µM (active) and inactive,inactive,inactive,inactive,inactive,inactive,inactive,inactive,,,,
COC(=O)c1ccc(O)cc1,inactive,inactive,inactive,inactive,inactive,inactive,inactive,inactive,inactive,inactive,inactive,inactive,inactive,inactive,inactive
COc1ccccc1NC(=O)CC(C)=O,inactive,inactive,inactive,inactive,inactive,inactive,inactive,inactive,,inactive,inactive,inactive,inactive,inactive,inactive
CCc1cc(C(N)=S)ccn1,inactive,inactive,inactive,inactive,inactive,inactive,inactive,inactive,inactive,inactive,,,,,
O=c1cc[nH]c(=O)[nH]1,inactive,inactive,inactive,inactive,inactive,inactive,inactive,inactive,inactive,inactive,,,,,
Cn1cnc2c1c(=O)[nH]c(=O)n2C,inactive,inactive,inactive,inactive,inactive,inactive,inactive,inactive,inactive,inactive,inactive,,,,
C=CC(=O)NC(C)(C)CS(=O)(=O)O,inactive,inactive,inactive,inactive,inactive,inactive,inactive,inactive,inactive,inactive,inactive,inactive,inactive,inactive,inactive
Cc1c(N(C)CS(=O)(=O)O)c(=O)n(-c2ccccc2)n1C,inactive,inactive,inactive,inactive,inactive,inactive,inactive,inactive,inactive,inactive,inactive,,,,
Cc1cccc2ccccc12,inactive,inactive,inactive,inactive,inactive,inactive,inactive,inactive,inactive,inactive,inactive,inactive,inactive,inactive,inactive
NC(N)=NC(N)=NCCc1ccccc1,inactive,,29.8 µM (active) and 17.1 µM (active) and 27.3 µM (active),17.1 µM (active) [middle of 4 runs],inactive,,60.8 µM (active),inactive,inactive,inactive,inactive,inactive,inactive,,
COC(=O)c1ccc(C=O)cc1,inactive,inactive,inactive,inactive,inactive,inactive,inactive,inactive,inactive,inactive,inactive,inactive,inactive,inactive,inactive
Nc1ccc(N=Nc2ccccc2)c(N)n1,inactive,4.22 µM (active) and 61.1 µM (active),4.22 µM (active),7.5 µM (active),inactive,inactive,,,inactive,23.7 µM (active) and 54.8 µM (active),inactive,49.2 µM [inhibitor] (active),13.4 µM [inconclusive] (active) and inactive,2.11 µM (active) and 2.45 µM (active) and 2.17 µM (active),
C#C[C@]1(O)CC[C@H]2[C@@H]3CCc4cc(O)ccc4[C@H]3CC[C@@]21C,,18.8 µM (active) and 48.2 µM (active) and 13.7 µM (active),18.8 µM (active) and 27.1 µM (active),21.1 µM (active) and 43 µM (active),inactive,inactive,16.8 µM (active) and 17.1 µM (active) and 13.7 µM (active),inactive,inactive,inactive,inactive,,,,
